KB-V1 MDR tox: KB-V1 MDR subline cytotoxicity | hit rate 3.4% among 400,000 | Potency, µM (titrated, usually from 46.1 µM), actives largely listed as cytotoxic | KB-V1 MDR cells viability, CellTiter-Glo, 72 h | AID 1347076; also: % is scaled to controls: 0 for no effect and ±100 for the full control effect; nearly all actives have a fitted effect of over 60% in size
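Cytotoxicity toward P-gp-expressing KB-V1 cells was determined as loss of CellTiter-Glo luminescence after 72 h at 37 degrees C. Compounds were tested in quantitative HTS format across a concentration range, with curves fitted to normalized data.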
KB-3-1 cytotox: kills parental KB-3-1 adenocarcinoma cells; KB-3-1 viability, CellTiter-Glo ATP luminescence, 72 h; Potency, µM (top dose mostly 46.1 µM), actives largely listed as cytotoxic; hit rate 1.4% among 400,000; also: % is scaled to controls: 0 for no effect and ±100 for the full control effect; nearly all actives have a fitted effect of over 60% in size
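Cytotoxicity in the drug-sensitive parental line KB-3-1 was scored as loss of CellTiter-Glo luminescence following 72 h incubation with compound. Values come from curve fitting of normalized concentration-response data.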
PINK1 modulator: PINK1 expression modulation. PINK1 immunofluorescence, high-content cytometry, 24 h. Potency, µM (top dose mostly 76.6 µM), for the others: at the top dose activation (PINK1 increase), hits mostly activators. hit rate 0.2% among 410,000. AID 624263; active = well fitted activation curve with a large enough effect; inconclusive = small, poorly fitted or top-dose-only effect; cell line not stated here; also: % of control where 0% means no effect; nearly all actives have a fitted effect of over 65% in size
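Compound titrations (5 concentrations, 24 h) on a stable cell line; DMSO and CCCP controls. Endpoint: fixed-cell PINK1 immunofluorescence with mitochondrial, cell and nuclear markers, scanned by microplate cytometer.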
SW480 rereplic: induces DNA re-replication in SW480 colon adenocarcinoma cells. SW480 DNA re-replication, Hoechst DNA content imaging, 48 h. Potency, µM (doses to about 46.1 µM), inactives show top-dose re-replication activation, usual class: activators. hit rate 1.8% among 340,000; also: % of control where 0% means no effect; nearly all actives have a fitted effect of over 55% in size
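Image-based DNA-content assay: after two days of treatment, nuclei were labelled with the DNA dye Hoechst and imaged, and hits were compounds raising the count of nuclei showing high fluorescence intensity.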
MCF10A rerep: DNA re-replication induction in MCF 10a cells; MCF 10A DNA re-replication, Hoechst nuclear intensity, 48 h; Potency, µM (doses to about 46.1 µM), inactives show at the top dose activity, positive = re-replication, actives largely listed as activators; hit rate 2.9% among 350,000; AID 624296; also: % of control where 0% means no effect; nearly all actives have a fitted effect of over 50% in size
12-LOX inh: blocks human arachidonate 12S-lipoxygenase. P18054. purified 12hLO, xylenol orange hydroperoxide absorbance. Potency, µM (top dose mostly 108 µM), inactives show at the top dose activity change, negative = inhibition, usual class: inhibitors. hit rate 1.1% among 580,000; also: % is scaled to controls: 0 for no effect and ±100 for the full control effect
Target sequence (P18054 whole entry, looked up): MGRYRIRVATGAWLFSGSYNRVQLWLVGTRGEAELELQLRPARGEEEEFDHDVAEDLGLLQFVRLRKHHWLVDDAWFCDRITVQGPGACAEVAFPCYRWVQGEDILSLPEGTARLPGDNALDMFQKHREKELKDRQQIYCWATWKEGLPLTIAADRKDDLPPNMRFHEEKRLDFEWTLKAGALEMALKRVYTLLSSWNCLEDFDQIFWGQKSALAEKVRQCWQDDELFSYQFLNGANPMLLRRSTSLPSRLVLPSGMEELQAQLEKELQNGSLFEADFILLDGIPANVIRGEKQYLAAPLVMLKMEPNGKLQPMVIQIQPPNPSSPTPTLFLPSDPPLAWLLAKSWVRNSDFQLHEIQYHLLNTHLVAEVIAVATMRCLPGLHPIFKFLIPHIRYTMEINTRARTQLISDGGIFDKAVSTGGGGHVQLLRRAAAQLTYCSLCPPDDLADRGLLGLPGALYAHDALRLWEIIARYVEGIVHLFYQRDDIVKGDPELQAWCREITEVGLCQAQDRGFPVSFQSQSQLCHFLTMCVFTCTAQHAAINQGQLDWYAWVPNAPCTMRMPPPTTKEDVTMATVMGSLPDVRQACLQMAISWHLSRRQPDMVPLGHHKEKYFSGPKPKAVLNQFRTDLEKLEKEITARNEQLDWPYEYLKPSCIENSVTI
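Purified human 12hLO (150 nM final) in 25 mM Hepes, 0.01% Triton X-100, pH 7.0 was preincubated 15 min at room temperature with compound. Then 40 uM arachidonic acid was added, 30 min. Hydroperoxide was read by Fe-XO absorbance ratio 573/405 nm.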
* hit, by the source's call; i = inactive; u = inconclusive; x = not tested or not shown; [ ] = another dose, or the depositor's remark. Sampled rows, rich in hits. Any-hit rate of the full collection: about 5.8%. Unless noted, calls follow the shape of the dose curve; as a rule, active = well fitted curve in the direction sought with a large enough effect; inconclusive = small, poorly fitted or top-dose-only effect, or another doubt; inactive = no such curve, though single readings can be large; an effect the other way counts as inactive or inconclusive. Potency is read from the fitted curve at half-maximal effect.

SMILES | KB-V1 MDR tox | KB-3-1 cytotox | PINK1 modulator | SW480 rereplic | MCF10A rerep | 12-LOX inh
Cn1c(SCC(=O)NC2CC2)nnc1-c1ccccc1Cl | i | i | 1.8% | 5.7% | -14.2% | 4.9%
Oc1c(C(Nc2cccnc2)c2ccc(C(F)(F)F)cc2)ccc2cccnc12 (configuration not stated) | i | i | 2.3% | x | x | x
COCC(O)CNC(=O)COc1ccc2c(=O)c(-c3ccc(Cl)cc3)c(C)oc2c1 (configuration not stated) | x | x | x | x | x | -3.3%
Cc1cccc(CS(=O)(=O)c2ncc(Cl)c(C(=O)Nc3nnc(C(C)C)s3)n2)c1 | 16.4µM* | 16.4µM* | -1.5% | u | u | u
CNC(=O)NC(=O)C(C)NC(C)c1ccc(Cl)cc1 (configuration not stated) | x | x | x | x | x | -13.3%
CN(C)S(=O)(=O)Oc1ccsc1C(=O)Nc1cccc(Cl)c1 | 20.6µM* | u | -1.8% | -11.6% | 10.3% | 0.0%
Cc1cc(C)c2c(N)c(C(=O)Nc3ccccc3F)sc2n1 | i | i | 9.8% | 5.2% | 29.1µM* | 0.0%
Cc1ccc(CS(=O)(=O)c2ncc(Cl)c(C(=O)Nc3ccc(OC(F)F)cc3)n2)cc1 | 18.4µM* | 23.1µM* | -1.4% | u | 7.31µM* | 15.3%
CCOC(=O)C(CC)/C(C)=N\NC(=O)c1ccccc1O (configuration not stated) | 2.06µM* | u | 22.3% | u | u | 12.4%
COc1cc(CCC(C)=O)ccc1O | x | x | x | x | x | -6.1%[176 µM]
O=C(Nc1ccc(N2CCCCC2)c(Cl)c1)c1ccc(N2CCOCC2)c([N+](=O)[O-])c1 | u | i | x | 0.2% | 13.9% | 6.8%
Cc1cccn2c(=O)c(/C=C(\C#N)c3nc4ccccc4[nH]3)c(Oc3ccc(C(C)(C)C)cc3)nc12 | i | i | u | x | x | -5.0%
CC(=O)Oc1c(C)c(OC(C)=O)c2c(c1C(C)=O)OC1CC(=O)C(C(C)=O)=C(O)C21C (configuration not stated) | u | i | -0.9% | -18.7% | 10.2% | 28.2µM*
CCOc1ccc(NS(=O)(=O)c2ccsc2C(=O)OC)cc1 | x | x | x | x | x | 4.6%
CCOC(=O)C(NC(=O)c1ccccc1)C(=O)OCC | x | x | x | x | x | -7.5%
CC(C)(C)NS(=O)(=O)c1cccc(S(=O)(=O)c2cccc(S(=O)(=O)NC(C)(C)C)c2)c1 | 14.6µM* | i | 2.2%[38.3 µM] | u | 21.1% | x
O=C(/C=C/c1cccc([N+](=O)[O-])c1)Nc1cccc(NC(=O)c2ccco2)c1 | u | u | -0.6% | 18.5% | 16.4µM* | -18.2%
CCN(CC)C(=O)c1oc2ccc(S(=O)(=O)N3CCCCCC3)cc2c1C | 13µM* | i | -0.2%[38.3 µM] | 3.4% | 29.9% | 0.1%
C=CCOc1nc2c(c(=O)n(C)c(=O)n2C)n1Cc1ccc(Cl)cc1 | 2.91µM* | u | -0.4% | -5.7% | -8.3% | u
O=C(N/N=C\C=C\c1ccco1)c1cc(-c2ccc3ccccc3c2)n[nH]1 | i | i | u | 17.1% | 7.31µM* | 39.8µM*
CCS(=O)(=O)c1ncc(Cl)c(C(=O)Nc2ccc(C)cc2)n1 | i | u | -1.7% | 3.66µM* | 5.8µM* | 9.6%
Cc1[nH]c(N=Nc2ccccc2)nc1N=Nc1ccccc1 | u | 18.4µM* | 0.7% | 7.31µM* | u | -28.7%
C[C@H](CCC(=O)O)[C@H]1CCC2C3CC[C@@H]4C[C@H](O)CC[C@]4(C)C3CC[C@@]21C (some centres not stated) | x | x | x | x | x | 1.4%
Cn1sc(NC(=O)c2cccc(Cl)c2)nc1=O | i | i | -1.5% | -3.6% | -0.8% | 0.0%
Clc1nnc2ccc(-c3ccccc3)nn12 | 16.4µM* | 23.1µM* | -8.8%[38.3 µM] | 1.3% | 27.2% | -19.7%
SMILES | KB-V1 MDR tox | KB-3-1 cytotox | PINK1 modulator | SW480 rereplic | MCF10A rerep | 12-LOX inh
Cc1cc(C)cc(OCCNC(=O)c2cc(S(=O)(=O)N3CCOCC3)ccc2F)c1 | u | 23.1µM* | 0.8% | u | 19.9% | 8.5%
O=C(CCS(=O)(=O)C1CCCC1)NCC(O)c1cccc(Cl)c1 (configuration not stated) | x | x | x | x | x | -5.1%
Cc1cc(C)cc(OC(C)C(=O)Nc2nonc2-c2ccc(Br)cc2)c1 (configuration not stated) | i | i | 15.8µM* | x | x | -17.3%
COc1ccc(CCc2nc3nccc(-c4ccsc4)n3n2)cc1OC | x | x | x | x | x | 50.0%
CCOC(=O)N1CCC(n2c(SCC(=O)NCCC3=CCCCC3)nc3ccccc3c2=O)CC1 | 8.2µM* | u | -1.3%[38.3 µM] | u | 25.9µM* | -12.6%
CCOc1ccc(NC(=O)c2c(Nc3ccc(OC)cc3OC)sc(C(=O)c3ccc(Cl)cc3)c2N)cc1 | x | x | 5.5% | x | x | -5.4%
N#C/C(=C/c1cn(-c2ccccc2)nc1-c1cccc(OCc2ccccc2)c1)C(=O)NCCCn1ccnc1 | 9.2µM* | i | -0.2% | u | 13µM* | 1.0%
CN(C1CCCCC1)S(=O)(=O)c1ccc(S(=O)(=O)N2CCCC2)cc1 | u | i | 1.4%[38.3 µM] | 0.9% | -2.3% | -3.0%[57.4 µM]
Cc1ccc(C2C3=C(CC(C)(C)CC3=O)Nc3c2c(=O)[nH]c(=O)n3C)cc1 (configuration not stated) | x | x | x | x | x | -53.7%
CC(C)(C=O)C1=CC(=O)c2ccccc2C1=O | i | i | -1.7% | 7.31µM* | 13µM* | 39.8µM*
Cc1cccc(C(=O)Nc2sc3c(c2C(N)=O)CCCCC3)c1 | x | x | x | x | x | 10µM*
CCOC(=O)N1CCN(c2nc3ccccc3nc2C(C#N)C(=O)NC2CCCCC2)CC1 (configuration not stated) | x | x | x | x | x | 36.4%
CCCc1nn2c(=O)cc(CSc3ccccc3NC(=O)c3ccco3)nc2s1 | x | x | x | x | x | 24.9%
CC1(C)Cc2nc3sc4c(=O)n(CC(=O)NCc5ccco5)cnc4c3cc2CO1 | i | u | 11.2µM* | 16.4µM* | 9.2µM* | -6.7%
O=C(c1ccc2ncccc2c1)N1CCCCCC1c1nnc(-c2ccccc2)o1 (configuration not stated) | x | x | x | x | x | 22.5%
CSc1ccc(/C=N/N2CCN(Cc3ccc(C)cc3C)CC2)cc1 | i | i | 4.3% | 5.4% | 1.4% | -0.7%
COCCc1nncn1C1CCN(C(=O)c2ccc(Br)cc2)CC1 | x | x | x | x | x | 42.8%
O=C(COc1ccccc1[N+](=O)[O-])OCC(=O)c1ccc(Br)s1 | i | i | 0.2% | -1.1% | -24.7% | 44.7µM*
OCC1(CNCc2ccc(F)cc2)C[C@@H](O)[C@@H](O)C1 (some centres not stated) | x | x | x | x | x | 63.4%[176 µM]
CC(=O)OCC1=C(C(=O)O)N2C(=O)[C@@H](NC(=O)Cc3ccccc3)[C@H]2SC1 | i | i | -0.1% | -5.5% | 9.6% | u
CC(=O)OCC(=O)[C@H]1CC[C@H]2[C@@H]3CCC4=CC(=O)CC[C@]4(C)[C@H]3CC[C@]12C | 14.6µM* | u | 0.7% | -29.8% | 6.8% | -13.4%
COc1cccc(-c2cc(C(F)(F)F)nc(N3CCCCC3)n2)c1 | i | i | 5.4% | -8.5% | 16.4µM* | -14.6%
